PubChem BioAssay AID556 (SRMLSC, 2006)
The campaign covered roughly 65,000 compounds. About 320 (0.49%) were called active.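 How the source made its calls: active means the 320 compounds with the highest percent inhibition in the single-dose primary screen, excluding strongly autofluorescent ones (cut at about 32% in these data); inactive means the rest, inconclusive results apart.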 This excerpt belongs to a sample that is enriched for actives.

Tested on: diphosphomevalonate decarboxylase (Streptococcus pneumoniae D39)
Assay: diphosphomevalonate decarboxylase activity blockers – biochemical, PK/LDH-coupled NADH fluorescence, primary screen (AID 556);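 on inhibition: kinetic rate of NADH fluorescence loss reporting ADP formed by the decarboxylase; 0% = full reaction rate with carrier and 100% = no-substrate background rate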
Details: purified DPM-DC, at 10 µM
[1] = stronger effect = higher value unless noted
[2] = measured here: pilot screen trials, stronger effect = higher value

Cc1ccc(OS(=O)Nc2cccc3nccnc23)cc1 (stereo not drawn)
inhibition [1]: inactive

CCCCSc1nnc(-c2ccc(NC(=O)CC)cc2)n1C
inhibition [1]: 6% (inactive)

CC1CCc2sc3nc(N4CCN(CCO)CC4)n4ncnc4c3c2C1 (stereo not drawn)
inhibition [1]: inactive

N#Cc1c2c(c(N3CCN(CCO)CC3)n3c1nc1ccccc13)CCCC2
inhibition [1]: inactive

CCC(=O)N(Cc1cc2cc(OC)ccc2[nH]c1=O)c1ccccc1C
inhibition [1]: 16% (inactive)

O=C(Cn1c(=O)n(Cc2ccco2)c(=O)c2ccccc21)NCC1CCCO1 (stereo not drawn)
inhibition [1]: inactive

O=C(CSc1nc2ccccc2o1)N1CCN(c2ccc(Cl)cc2)CC1
inhibition [1]: 0.5% [measured here: pilot screen trials, stronger effect = higher value]
outcome [1]: inactive

CC(CNC(=O)c1ccc(Br)o1)NC(=O)c1ccc(Br)o1 (stereo not drawn)
inhibition [1]: 2% (inactive)

CCc1nnc(NC(=O)c2cccs2)s1
inhibition [1]: 5% (inactive)

CCCn1c(SCC(=O)Nc2cccc(C(=O)OCC)c2)nnc1-c1ccoc1C
inhibition [1]: 2% (inactive)

CCC1=[N+]([O-])C(C)(/C(C)=N\O)N(O)C1(C)C (stereo not drawn)
inhibition [1]: inactive

c1coc(-c2nc3nc4ccccc4n3nc2-c2ccco2)c1
inhibition [1]: 4% (inactive)

CN(c1nc2ccccc2n2c(-c3ccco3)nnc12)S(=O)(=O)c1ccccc1
inhibition [1]: 48% (active)

CC(=O)Nc1ccc(S(=O)(=O)N2CCCC2C(=O)O)cc1 (stereo not drawn)
inhibition [1]: inactive

CCOc1cccc(-n2nnnc2-c2ccc(OC)cc2)c1
inhibition [1]: 4.5% [measured here: pilot screen trials, stronger effect = higher value]
outcome [1]: inactive

O=C(Cc1cccs1)N1CCCC(c2nc(-c3ccc(S(=O)(=O)N4CCCC4)cc3)no2)C1 (stereo not drawn)
inhibition [1]: inactive

CCOC(=O)c1ccc(N2C(=O)CC(N3CCC(C(=O)OCC)CC3)C2=O)cc1 (stereo not drawn)
inhibition [1]: inactive

O=C(NC12CC3CC(CC(C3)C1)C2)N1CCCC(CO)C1 (stereo not drawn)
inhibition [1]: inactive

CC(=O)Oc1cc2c(C(=O)NCCN3CCOCC3)c(C)oc2c2ccccc12
inhibition [1]: inactive

CN(C)c1ccc(NC(=O)c2ccncc2)c2ccccc12
inhibition [1]: 0% [measured here: pilot screen trials, stronger effect = higher value]
outcome [1]: inactive

Cn1c(=O)[nH]c(=O)c2c1nc(CN1CCN(c3ccccc3F)CC1)n2CCc1ccccc1
inhibition [1]: inactive

Cc1cc(C)n(C(=O)c2ccc(C)c(S(=O)(=O)N3CCOCC3)c2)n1
inhibition [1]: inactive

COc1ccc(C2C3=C(OC(C)=O)c4ccccc4C3=Nc3c2c(=O)n(C)c(=O)n3C)cc1 (stereo not drawn)
inhibition (stronger effect = higher value): 70% (active)
inhibition [2]: 3.5%

Cc1cccc(C2c3c(n(C)c(=O)n(C)c3=O)N=C3c4ccccc4C(=O)C32)c1 (stereo not drawn)
inhibition (stronger effect = higher value): 4% (inactive)
inhibition [2]: 1%

COc1ccc(-c2c3c(=O)n(C)c(=O)n(C)c3cn2NC(C)=O)cc1
inhibition [1]: 20% (inactive)

O=C(O)c1cc(S(=O)(=O)N2CCCCCC2)c(Cl)cc1Cl
inhibition [1]: inactive

COc1ccccc1N1CCN(C(=O)c2ccc(S(=O)(=O)N3CCCCC3)cc2)CC1
inhibition [1]: inactive

COC(=O)c1cccc(NC(=O)CN2CCC(NC(=O)c3cc(OC)c(OC)c(OC)c3)CC2)c1
inhibition [1]: inactive

O=C(Nc1cccc2cccnc12)c1cccc(N2C(=O)CCC2=O)c1
inhibition [1]: 3% (inactive)

C=C(C)CSc1nc(N)c2c3c(sc2n1)CCC3
inhibition [1]: 6% (inactive)

COc1cc(Cl)c(C)cc1NC(=O)CSc1nnc(-c2cccnc2)n1Cc1ccco1
inhibition [1]: inactive

O=C(Nc1ccccc1F)c1cc(S(=O)(=O)N2CCCCC2)cs1
inhibition [1]: inactive

COc1ccc(-c2c(C)nn3c(N4CCC(C(=O)N5CCCCC5)CC4)cc(C)nc23)cc1OC
inhibition [1]: inactive

CCCS(=O)(=O)Nc1c(C(=O)O)[nH]c2ccccc12
inhibition [1]: 8% [measured here: pilot screen trials, stronger effect = higher value]
outcome [1]: inactive

Cc1ccc(C)c(N2CCN(C(=O)CCCCn3c(=O)[nH]c4ccccc4c3=O)CC2)c1
inhibition [1]: inactive

COc1ccc(C(C)=O)cc1COC(=O)Cn1cnc2ccccc2c1=O
inhibition [1]: inactive

O=S(=O)(c1ccc(F)cc1)N1CCN(Cc2ccccc2C(F)(F)F)CC1
inhibition [1]: inactive

CCOc1c(N2CCCCC2)c(=O)c1=O
inhibition [1]: inactive

O=C(CSCc1cccs1)N1CCCC1
inhibition [1]: 0% [measured here: pilot screen trials, stronger effect = higher value]
outcome [1]: inactive

Cc1c2cn[nH]c(=O)c2c(C)n1Cc1ccc(F)cc1
inhibition [1]: inactive

CCS(=O)(=O)n1nc(-c2ccccc2)nc1SCc1ccccc1
inhibition [1]: inactive

CC1=C(C(=O)Nc2ccccc2)C(c2cccs2)C(C#N)=C(SCC#N)N1 (stereo not drawn)
inhibition (stronger effect = higher value): 1% (inactive)
inhibition [2]: 3%

CC1CCCN(Cc2nc3c(c(=O)n(C)c(=O)n3C)n2CC(=O)c2ccccc2)C1 (stereo not drawn)
inhibition [1]: inactive

Cc1cc(Nc2cccc(F)c2)n2ncnc2n1
inhibition [1]: inactive

Cc1cc(C)c(C#N)c(SCc2[nH]nc3c2C(c2ccccc2)C(C#N)=C(N)O3)n1 (stereo not drawn)
inhibition [1]: 0% [measured here: pilot screen trials, stronger effect = higher value]
outcome [1]: inactive

CC(C[N+](C)(C)C)OC(N)=O (stereo not drawn)
inhibition (stronger effect = higher value): 1% (inactive)
inhibition [2]: 0%

CCOC(=O)CSC1=C(C#N)C(c2ccco2)C(C(=O)OCc2ccccc2)=C(C)N1 (stereo not drawn)
inhibition [1]: 11% (inactive)

NC(=O)c1ccccc1NC(=O)c1ccccc1F
inhibition [1]: inactive

Cc1nc2ncnn2c(C)c1CCC(=O)N1CCN(C(=O)c2ccco2)CC1
inhibition [1]: inactive

O=C(c1ccccc1)c1ccc(OC(=O)N2CCCC2)cc1
inhibition [1]: inactive

COC(=O)c1ccccc1NC(=O)Cn1nc(C(F)(F)F)c2c1CCC2
inhibition [1]: inactive

CCN=C1SC(CC(=O)Nc2ccc(C)cc2)C(=O)N1CC (stereo not drawn)
inhibition [1]: inactive

Cc1ccccc1Nc1nnc(C)c(=O)[nH]1
inhibition [1]: 2% (inactive)

CCSc1nc2c(c(=O)[nH]1)C(c1cccnc1)C(C(=O)OC(C)C)=C(C)N2 (stereo not drawn)
inhibition [1]: 0% [measured here: pilot screen trials, stronger effect = higher value]
outcome [1]: inactive

COc1ccc(NC(=O)CCNC(=O)Cn2ccc3ccccc3c2=O)c(OC)c1
inhibition [1]: 1.5% [measured here: pilot screen trials, stronger effect = higher value]
outcome [1]: inactive

CCOC(=O)CSc1nnc(NC(=O)c2cccc(S(=O)(=O)N3CCCC3)c2)s1
inhibition [1]: inactive
